Results on 5 molecules are retold here after PubChem BioAssay AID1066 (SRMLSC, 2008).

The whole screen tested about 190,000 compounds, of which about 790 (0.42%) were called active. Many of the other results were omitted from the sample, so actives are more common in it than they were. Unmarked numbers belong to inactive results.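 How the source made its calls: active means inhibition above a set limit, the median over all tested compounds plus 3 SD (cut at about 9.5% in these data); inconclusive means no clear call, values can overlap the other calls; inactive means the rest.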

By inhibition is commonly meant the drop in the measured response relative to a control, in per cent.

The subject of this test is HMG-CoA reductase (Enterococcus faecalis, mvaE). In words: inhibitors of E. faecalis class II HMGR, primary screen, biochemical, Enterococcus faecalis (AID 1066).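 Further: enzyme runs in reverse so mevalonate oxidation gives rising NADPH absorbance; 0% = complete reaction with DMSO and 100% = background rate lacking mevalonate.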 The settings on record: purified E. faecalis HMGR, NADPH absorbance 340 nm kinetic; at 10 µM; active compounds read high.
As for `O=C(O)CCn1cc(C=C2C(=O)NC(=S)NC2=O)c(-c2cccc(Br)c2)n1`, the inhibition is 1.54%.
In the case of `COc1ccc(CCn2c(O)c(C=NC3CC3)c(=O)[nH]c2=O)cc1OC` it was -3.24%; in that of `COc1ccc(CCn2c(O)c(C=NCCCn3ccnc3)c(=O)[nH]c2=O)cc1OC`, 13.7% (active).
In the case of `CN(C)CCCN=Cc1c(O)n(Cc2ccco2)c(=O)[nH]c1=O`, the inhibition was 6.16%.
To `CN(C)c1nc(N(C)C)nc(N(C#N)CCCl)n1` belongs -6.92%.
